Design in all cases: scale not given: direction of the effect not stated beside the values
Test [1] deals with Protein translocase subunit SecA (Escherichia coli (strain K12)) (UniProt P10408). Nature of the test: Assay to Identify E. coli SecA ATPase Inhibitors. Format: functional. Particulars: 30 µM.
Test [2] deals with T1, Ubiquitin-activating enzyme e1, putative (Leishmania donovani (strain BPK282A1)) (UniProt E9BSI1).
T1 sequence (whole entry): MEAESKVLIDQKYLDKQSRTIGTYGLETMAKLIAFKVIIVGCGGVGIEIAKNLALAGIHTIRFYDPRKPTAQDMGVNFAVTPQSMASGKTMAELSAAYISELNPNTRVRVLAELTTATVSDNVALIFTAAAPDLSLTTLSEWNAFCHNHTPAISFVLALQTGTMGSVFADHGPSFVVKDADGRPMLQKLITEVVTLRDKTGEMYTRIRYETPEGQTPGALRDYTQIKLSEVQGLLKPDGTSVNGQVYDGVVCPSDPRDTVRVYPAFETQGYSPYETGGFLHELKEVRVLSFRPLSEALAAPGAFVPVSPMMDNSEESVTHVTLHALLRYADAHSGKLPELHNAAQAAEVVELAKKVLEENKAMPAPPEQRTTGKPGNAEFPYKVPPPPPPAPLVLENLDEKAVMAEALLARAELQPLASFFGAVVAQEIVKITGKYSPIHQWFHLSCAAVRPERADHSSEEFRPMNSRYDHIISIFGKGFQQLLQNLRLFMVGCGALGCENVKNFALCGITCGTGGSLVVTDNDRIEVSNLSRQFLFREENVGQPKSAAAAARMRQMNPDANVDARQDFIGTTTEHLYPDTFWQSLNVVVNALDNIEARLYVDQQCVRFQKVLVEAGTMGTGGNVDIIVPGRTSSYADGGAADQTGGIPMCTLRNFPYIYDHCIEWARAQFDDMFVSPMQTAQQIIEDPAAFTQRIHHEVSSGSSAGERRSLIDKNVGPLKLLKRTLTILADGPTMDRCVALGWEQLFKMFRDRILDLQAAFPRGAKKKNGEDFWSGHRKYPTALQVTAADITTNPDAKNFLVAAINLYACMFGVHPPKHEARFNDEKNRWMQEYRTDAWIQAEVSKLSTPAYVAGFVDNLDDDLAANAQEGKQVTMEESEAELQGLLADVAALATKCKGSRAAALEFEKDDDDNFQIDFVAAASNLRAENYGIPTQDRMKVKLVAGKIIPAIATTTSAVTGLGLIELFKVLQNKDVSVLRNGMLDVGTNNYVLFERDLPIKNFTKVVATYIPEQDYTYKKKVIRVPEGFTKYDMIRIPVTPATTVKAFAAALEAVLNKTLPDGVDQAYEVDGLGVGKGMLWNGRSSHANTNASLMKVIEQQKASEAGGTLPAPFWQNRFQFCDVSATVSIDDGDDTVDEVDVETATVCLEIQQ
Nature of the test: Leishmania donovani Ubiquitin Activating Enzyme (LdE1). Conditions: 30 µM. Type of test: functional.

Test [3] addresses T2, Aspartate--tRNA(Asp/Asn) ligase (Mycobacterium tuberculosis (strain ATCC 25618 / H37Rv)) (UniProt P9WFW3).
T2 sequence (whole entry): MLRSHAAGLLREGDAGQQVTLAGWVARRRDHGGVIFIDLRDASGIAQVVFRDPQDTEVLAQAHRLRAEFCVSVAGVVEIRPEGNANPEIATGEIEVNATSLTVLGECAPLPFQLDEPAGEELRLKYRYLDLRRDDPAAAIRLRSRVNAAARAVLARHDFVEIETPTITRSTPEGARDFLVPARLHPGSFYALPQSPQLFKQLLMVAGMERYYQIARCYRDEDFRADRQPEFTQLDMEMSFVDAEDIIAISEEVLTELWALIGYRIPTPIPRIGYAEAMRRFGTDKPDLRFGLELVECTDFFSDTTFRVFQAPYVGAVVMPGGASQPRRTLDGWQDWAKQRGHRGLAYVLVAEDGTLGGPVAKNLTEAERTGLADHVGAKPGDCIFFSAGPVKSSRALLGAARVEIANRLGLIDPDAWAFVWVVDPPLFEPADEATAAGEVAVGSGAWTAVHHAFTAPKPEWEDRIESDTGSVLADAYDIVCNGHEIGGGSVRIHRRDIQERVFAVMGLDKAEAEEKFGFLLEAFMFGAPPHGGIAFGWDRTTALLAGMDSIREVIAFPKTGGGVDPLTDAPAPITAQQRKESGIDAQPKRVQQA
The test can be described thus: Assay for Asp RNA synthetase-1 from Mycobacterium tuberculosis. Particulars: 30 µM. Format: functional.

The target in test [4] is AMP-activated protein kinase, AMPK (Homo sapiens) (UniProt P54646+O43741+P54619+Q9UGJ0+Q9Y478+Q13131+Q9UGI9). Nature of the test: AMP-dependent Kinase enzyme assay. An in vitro enzyme assay that detects ADP turnover that is directly proportional to AMPK activity. This uses naive AMPK that is activated during the assay with MK-8722. Type of test: functional. Conditions: 30 µM.

Test [5] addresses Sialic acid-binding Ig-like lectin 9 (Homo sapiens) (UniProt Q9Y336). The test can be described thus: Hs-Siglec9 ALPHAscreen SOP 20170721. Particulars: 10 µM. A general note: Bead proximity is the source of the signal in Alpha formats.
In test [6] the test system is Trypanosoma cruzi. Nature of the test: Trypanosoma cruzi phosphomannomutase and mannose-1-phosphate guanylyltransferase assay. Format: functional. Particulars: 10 µM.
In test [7] the target is T3, Arginase-2, mitochondrial (Homo sapiens) (UniProt P78540).
T3 sequence (whole entry): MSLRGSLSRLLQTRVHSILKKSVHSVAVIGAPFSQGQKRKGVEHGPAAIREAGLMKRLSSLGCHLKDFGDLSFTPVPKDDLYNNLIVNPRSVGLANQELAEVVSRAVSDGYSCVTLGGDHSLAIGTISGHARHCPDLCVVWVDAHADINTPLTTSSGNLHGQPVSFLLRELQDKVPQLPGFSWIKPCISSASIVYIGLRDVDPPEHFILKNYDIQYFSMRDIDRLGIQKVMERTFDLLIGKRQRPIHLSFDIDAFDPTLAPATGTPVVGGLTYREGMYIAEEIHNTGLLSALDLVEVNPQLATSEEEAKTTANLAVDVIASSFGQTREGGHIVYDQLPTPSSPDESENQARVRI
The test can be described thus: in vitro enzyme assay to detect the production of urea directly proportional to the activity of Arginase II. Note: in the data most compounds retested in dose-response had high values. Type of test: functional. Conditions: 33.3 µM.

The target of test [8] is T4, Proteasome subunit beta (Trypanosoma cruzi) (UniProt O96673).
T4 sequence (whole entry): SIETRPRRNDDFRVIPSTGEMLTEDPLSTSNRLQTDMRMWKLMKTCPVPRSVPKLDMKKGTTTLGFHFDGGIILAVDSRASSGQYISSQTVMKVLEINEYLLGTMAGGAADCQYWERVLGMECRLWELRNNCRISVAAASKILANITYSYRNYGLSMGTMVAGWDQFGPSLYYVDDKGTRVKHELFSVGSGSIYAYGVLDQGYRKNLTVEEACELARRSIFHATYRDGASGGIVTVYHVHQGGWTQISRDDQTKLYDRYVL
The test can be described thus: Trypanosoma cruzi proteasome chymotrypsin-like activity (TcProtChymo) assay. Note: in the data most compounds retested in dose-response had high values. Type of test: functional. Particulars: 9.37 µM.

Test [9] is filed under the species Homo sapiens. The test can be described thus: To identify inhibition of the IFN signalling (Jak-Stat) pathway via expression of an eGFP reporter gene under the control of an IFN-stimulated response element (ISRE) containing MxA promoter. Type of test: functional. Conditions: 30 µM. In general terms: A reporter such as luciferase makes a cellular process visible.

The target in test [10] is Shiga toxin 2 (Escherichia coli O157:H7) (UniProt P09385+P09386). The test can be described thus: E. coli 0.157:H7 Shiga Toxin SOP - stx2 screening assay. Format: functional. Conditions: 30 µM.
Test [11] deals with T5, Tyrosyl-tRNA synthetase, putative (Trypanosoma cruzi (strain CL Brener)) (UniProt Q4DSP6).
T5 sequence (whole entry): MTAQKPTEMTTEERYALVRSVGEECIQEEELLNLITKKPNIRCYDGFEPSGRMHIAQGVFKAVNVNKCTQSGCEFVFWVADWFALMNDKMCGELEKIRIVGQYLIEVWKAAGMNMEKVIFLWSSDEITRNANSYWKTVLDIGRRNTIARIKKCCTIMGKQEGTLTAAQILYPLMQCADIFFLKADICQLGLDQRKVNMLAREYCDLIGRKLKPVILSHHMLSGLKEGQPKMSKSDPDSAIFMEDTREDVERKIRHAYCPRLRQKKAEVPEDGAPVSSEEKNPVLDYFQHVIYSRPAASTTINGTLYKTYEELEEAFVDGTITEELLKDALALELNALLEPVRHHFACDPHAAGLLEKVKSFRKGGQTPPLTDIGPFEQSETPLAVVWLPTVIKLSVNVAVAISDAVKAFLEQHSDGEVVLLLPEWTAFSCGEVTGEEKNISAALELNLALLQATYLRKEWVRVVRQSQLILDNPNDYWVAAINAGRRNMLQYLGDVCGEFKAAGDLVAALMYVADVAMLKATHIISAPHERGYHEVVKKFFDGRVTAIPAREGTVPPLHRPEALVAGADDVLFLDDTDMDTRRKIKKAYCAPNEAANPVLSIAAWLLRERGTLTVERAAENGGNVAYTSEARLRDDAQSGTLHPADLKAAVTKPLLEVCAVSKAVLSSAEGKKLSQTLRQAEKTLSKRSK
The test can be described thus: Trypanosoma cruzi tyrosyl tRNA synthetase (TcYRS) _High Tyrosine SOP. Note: in the data most compounds retested in dose-response had high values. Format: functional. Conditions: 30 µM.

Test [12] addresses T5, Tyrosyl-tRNA synthetase, putative (Trypanosoma cruzi (strain CL Brener)). Nature of the test: Trypanosoma cruzi tyrosyl tRNA synthetase (TcYRS) SOP. Type of test: functional. Conditions: 30 µM.
Test [13] addresses Chromo domain-containing protein 1 (Saccharomyces cerevisiae (strain ATCC 204508 / S288c) (Baker's yeast)) (UniProt P32657). The test can be described thus: ScCHD-1 Enzyme Inhibition Assay. Note: in the data most compounds retested in dose-response had high values. Type of test: functional. Conditions: 30 µM.

Structures are written as SMILES. For some assays here: Entries with a potency or affinity are not part of this list.

Chain of Sialic acid-binding Ig-like lectin 9 (Homo sapiens) (Q9Y336 whole entry): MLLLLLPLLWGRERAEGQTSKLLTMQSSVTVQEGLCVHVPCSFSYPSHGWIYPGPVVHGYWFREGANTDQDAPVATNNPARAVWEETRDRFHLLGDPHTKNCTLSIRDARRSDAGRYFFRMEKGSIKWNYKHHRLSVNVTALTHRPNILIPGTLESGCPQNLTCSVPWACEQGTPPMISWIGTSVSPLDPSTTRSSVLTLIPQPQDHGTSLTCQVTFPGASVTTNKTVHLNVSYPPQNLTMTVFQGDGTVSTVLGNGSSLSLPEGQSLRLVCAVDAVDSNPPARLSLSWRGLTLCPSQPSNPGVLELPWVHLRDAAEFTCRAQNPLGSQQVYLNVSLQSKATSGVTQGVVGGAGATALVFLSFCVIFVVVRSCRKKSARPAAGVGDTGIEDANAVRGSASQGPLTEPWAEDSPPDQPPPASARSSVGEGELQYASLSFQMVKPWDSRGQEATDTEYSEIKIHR
Chain of Chromo domain-containing protein 1 (Saccharomyces cerevisiae (strain ATCC 204508 / S288c) (Baker's yeast)) (P32657 whole entry, the tested form may be a part): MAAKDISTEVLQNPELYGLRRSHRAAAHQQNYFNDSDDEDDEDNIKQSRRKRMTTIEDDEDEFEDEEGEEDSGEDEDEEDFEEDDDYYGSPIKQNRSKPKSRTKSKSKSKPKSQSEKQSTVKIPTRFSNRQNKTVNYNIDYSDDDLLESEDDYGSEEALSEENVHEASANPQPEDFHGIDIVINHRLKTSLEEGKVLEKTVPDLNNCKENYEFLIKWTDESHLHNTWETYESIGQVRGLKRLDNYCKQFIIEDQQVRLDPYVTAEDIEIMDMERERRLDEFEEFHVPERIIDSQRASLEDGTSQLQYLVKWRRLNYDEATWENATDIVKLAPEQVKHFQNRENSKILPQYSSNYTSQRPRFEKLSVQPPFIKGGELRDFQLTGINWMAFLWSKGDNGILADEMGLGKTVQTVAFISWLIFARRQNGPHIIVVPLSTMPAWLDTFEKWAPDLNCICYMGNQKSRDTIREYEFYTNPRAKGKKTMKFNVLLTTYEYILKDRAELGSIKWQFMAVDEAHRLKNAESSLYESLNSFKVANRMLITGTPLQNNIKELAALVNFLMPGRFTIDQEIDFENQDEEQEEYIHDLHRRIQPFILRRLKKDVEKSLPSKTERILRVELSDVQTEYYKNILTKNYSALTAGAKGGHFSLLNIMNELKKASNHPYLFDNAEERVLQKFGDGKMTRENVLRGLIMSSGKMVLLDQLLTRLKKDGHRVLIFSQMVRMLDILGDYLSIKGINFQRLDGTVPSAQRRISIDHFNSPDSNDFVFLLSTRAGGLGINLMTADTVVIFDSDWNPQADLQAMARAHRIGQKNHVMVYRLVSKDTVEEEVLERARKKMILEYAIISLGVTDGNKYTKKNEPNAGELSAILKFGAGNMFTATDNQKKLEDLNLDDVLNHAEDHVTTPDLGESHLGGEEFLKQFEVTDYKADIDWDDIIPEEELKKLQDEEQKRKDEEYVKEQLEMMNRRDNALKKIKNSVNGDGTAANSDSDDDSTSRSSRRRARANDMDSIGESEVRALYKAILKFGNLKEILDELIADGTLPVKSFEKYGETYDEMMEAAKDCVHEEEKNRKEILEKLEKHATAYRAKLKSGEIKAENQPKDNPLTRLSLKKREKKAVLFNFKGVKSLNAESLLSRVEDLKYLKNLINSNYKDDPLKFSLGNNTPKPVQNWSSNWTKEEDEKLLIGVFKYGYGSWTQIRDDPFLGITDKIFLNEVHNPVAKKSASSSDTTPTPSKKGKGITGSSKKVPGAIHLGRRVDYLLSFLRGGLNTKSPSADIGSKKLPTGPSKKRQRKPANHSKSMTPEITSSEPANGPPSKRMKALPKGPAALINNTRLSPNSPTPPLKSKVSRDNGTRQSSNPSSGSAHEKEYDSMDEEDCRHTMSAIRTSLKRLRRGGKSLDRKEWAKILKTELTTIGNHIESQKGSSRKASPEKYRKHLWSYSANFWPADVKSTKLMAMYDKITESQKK
Chain of Protein translocase subunit SecA (Escherichia coli (strain K12)) (P10408 whole entry): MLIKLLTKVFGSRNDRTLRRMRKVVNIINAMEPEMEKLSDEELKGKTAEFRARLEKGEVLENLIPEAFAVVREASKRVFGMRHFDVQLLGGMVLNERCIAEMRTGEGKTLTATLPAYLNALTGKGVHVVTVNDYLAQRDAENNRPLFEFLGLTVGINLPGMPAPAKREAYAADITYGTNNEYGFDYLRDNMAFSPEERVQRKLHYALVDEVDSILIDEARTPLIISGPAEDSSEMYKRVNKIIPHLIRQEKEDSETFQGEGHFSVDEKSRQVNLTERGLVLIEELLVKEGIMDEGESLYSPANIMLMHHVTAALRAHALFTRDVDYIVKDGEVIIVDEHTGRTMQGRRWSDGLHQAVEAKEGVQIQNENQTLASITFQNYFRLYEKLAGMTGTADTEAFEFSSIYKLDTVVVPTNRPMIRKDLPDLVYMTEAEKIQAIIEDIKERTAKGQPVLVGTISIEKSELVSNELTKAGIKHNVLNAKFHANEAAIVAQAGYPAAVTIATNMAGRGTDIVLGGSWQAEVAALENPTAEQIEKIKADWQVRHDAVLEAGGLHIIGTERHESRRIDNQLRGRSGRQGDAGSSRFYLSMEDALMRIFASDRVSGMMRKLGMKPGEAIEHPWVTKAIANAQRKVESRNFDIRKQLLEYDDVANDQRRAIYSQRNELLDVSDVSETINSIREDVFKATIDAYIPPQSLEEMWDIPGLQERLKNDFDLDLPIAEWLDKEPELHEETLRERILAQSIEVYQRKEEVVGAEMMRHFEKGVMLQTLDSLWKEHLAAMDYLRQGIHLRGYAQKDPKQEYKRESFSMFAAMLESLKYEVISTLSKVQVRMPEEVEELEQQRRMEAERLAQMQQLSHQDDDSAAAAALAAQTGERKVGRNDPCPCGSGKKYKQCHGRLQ

Turning to `Cc1nc(N(C)C)nc2c1COCC21CCN(CC2CC2)C1` (centres undefined), the Percent Effect in test [1] was -3.83%; in test [2] it was -8.11%; in [3], 3.96%; in test [4], -0.232%; in test [5], 1.53%; in test [6], -5.86%. The Percent Effect was 1.25% in test [7]; 7.18% in test [8]; 4.17% in [9]; -14.2% in test [10]; 6.93% in [11]; 6.1% in test [12]. The Percent Effect in [13] is -5.03%.
Regarding `CCN1CCC(c2cncc(N(C)C)n2)CC1`, the Percent Effect was -1.04% in test [1]; 13.3% in test [2]; -2.49% in test [3]; 1.31% in test [4]; -3.05% in test [5]; -2.76% in test [6]. Further, the Percent Effect in [7] was -3.96%; in test [8], 13.5%; in test [9], 6.71%; in test [10], -7.25%; in test [11] it was 3.19%; in test [12] it was 11.5%. Moreover, the Percent Effect in test [13] was -4.48%.
Consider `CC1=N[C@@]2(CC[C@@H]3CNC[C@@H]32)C(=O)N1CC(C)C`, for which the Percent Effect in [1] is 0.0241%; in [2] it was 13.5%; in [3], 7.41%; in test [4], -8.73%; in test [5] it was -11.6%; in test [6], -6.35%. The Percent Effect in [7] is 7.96%; in test [8], 11.2%; in test [9] it was 30.2%; in [10], -6.54%; in [11], -1.08%; in [12], 0%. The Percent Effect in [13] was -5.25%.
In the case of `Cc1nc(C)c(CC(=O)N2C[C@@H]3CC[C@H](C2)N(CC2CCC2)C3)c(=O)[nH]1`, the Percent Effect was -2.23% in test [1]; 18.9% in test [2]; -2.78% in [3]; -35.4% in test [4]; 21.6% in test [5]; 4.2% in test [6]. The Percent Effect in test [7] was 16.1%; in test [8], 16.2%; in test [9], -15.8%; in [10] it was 5.33%; in test [11], 4.3%; in test [12] it was 18.5%. The Percent Effect in test [13] is -11.7%.
Regarding `CNC(=O)c1ccc2c(c1)C1(CCN(CC(C)C)CC1)C(=O)N2`, the Percent Effect was -7.23% in test [1]; 5.41% in test [2]; 3.94% in test [3]; -0.561% in test [4]; -0.632% in test [5]; -4.2% in test [6]. Further, the Percent Effect came to 0.248% in [7]; 3.52% in test [8]; 3.77% in test [9]; 7.05% in test [10]; 4.3% in test [11]; 11.1% in test [12]. The Percent Effect in test [13] was -2.94%.
Regarding `O=C1CC2(CCN(CC3CC3)C2)CN1c1cccnc1` (centres undefined), the Percent Effect in test [1] is -0.0321%; in test [2] it was 8.11%; in test [3], 1.57%; in test [4], -3.31%; in test [5], 8.46%; in test [6], -5.18%. For the same molecule, the Percent Effect in test [7] was 7.2%; in test [8] it was 11.4%; in test [9] it was -22.5%; in [10], -25.7%; in test [11], 10.8%; in [12] it was 11.1%. In addition, in [13], the Percent Effect is -7.21%.
Regarding `Cc1oc(-c2ccco2)nc1CC(=O)N1CCN(C2CCC2)CC1`, the Percent Effect is -7.4% in test [1]; 7.79% in test [2]; -0.115% in test [3]; -1.25% in [4]; 1.16% in test [5]; 1.08% in test [6]. Further, the Percent Effect in test [7] was 4%; in [8] it was 12.8%; in test [9], 2.52%; in test [10], 24.8%; in test [11], 0%; in [12], 7.06%. The Percent Effect in test [13] was -19%.
As to `COc1ccccc1C1SCC(=O)Nc2n[nH]cc21` (centres undefined), the Percent Effect in test [1] was -5.34%; in test [2] it was 5.26%; in test [3] it was 6.47%; in test [4], 16.6%; in test [5], -1.26%; in [6], -2.63%. For the same molecule, the Percent Effect in test [7] is 15.4%; in test [8] it was 12.6%; in test [9], -13.4%; in test [10], 5.55%; in test [11] it was 3.19%; in test [12] it was 2.6%. Also, in test [13], the Percent Effect is -2.61%.

(Values after ChEMBL document CHEMBL3988442, “University of Dundee, Small-Polar-MMV Screening Library” (2021).)
